Data taken from PubChem BioAssay (NCATS).
Results filed as inconclusive are left out. Where a call stands in place of a potency, no number is given. Activity calls are given as the source filed them. Calls follow the shape of the dose curve; as a rule, active = well fitted activation curve with a large enough effect; inconclusive = small, poorly fitted or top-dose-only effect; inactive = flat fitted curve, though single readings scatter.

Assay: Primary redox qHTS assay for identification of artifact compounds. (AID 1845223)
Details: Amplex Red/HRP redox cycling with DTT, fluorescence; series mostly up to 53.8 µM
Procedure, shortened: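 Redox-cycling detection via DTT (250 uM final) oxidation coupled to Amplex Red (25 uM)/HRP (250 mU/mL) in HBSS. 15 min preincubation plus 30 min after DTT, room temperature. Ex/Em 525/598 nm; 4-parameter Hill fit against DMSO and 10 uM DA3003.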
With `CCOc1ccc(-c2cc(NC(=O)c3c(F)cccc3F)c(C(=O)O)s2)cc1` the Potency was “inactive”. In the case of `CC1=C2C[C@H]3OC(=O)[C@H](O)[C@@]4(O)[C@@H](C)[C@@H](O)[C@H](O)C([C@@]2(C)[C@H](O)[C@@H](O)C1)[C@@]34C` (stereo partly drawn), the Potency is reported as “inactive”. For `N#CC1C(=O)N=C(c2cc(Cl)ccc2O)C=C1c1cc(OCc2ccccc2)cc(OCc2ccccc2)c1` (stereo not drawn), the Potency was “inactive”. For `CC1=C(C(=O)OC2OC(COC3OC(CO)C(O)C(O)C3O)C(O)C(O)C2O)C(C)(C)CCC1` (stereo not drawn), the Potency was “inactive”. In the case of `CC1=C2C(=O)C=C(CO[C@@H]3O[C@H](CO)[C@@H](O)[C@H](O)[C@H]3O)[C@@H]2[C@H]2OC(=O)[C@H](C)[C@@H]2[C@@H](O)C1`, the Potency is reported as “inactive”. With `CC1(C)C(=O)N2c3ccccc3C(O)(CC(C(=O)O)n3cnc4ccccc4c3=O)C2N1O` (stereo not drawn) the Potency was “inactive”. In the case of `COc1cc([C@@H](O[C@@H]2O[C@H](CO)[C@@H](O)[C@H](O)[C@H]2O)[C@@H]2CO[C@H](c3ccc(O)c(OC)c3)[C@H]2CO)ccc1O`, the Potency is reported as “inactive”. With `CCNC(=O)C1CC(F)(c2ccc(CN3CCCC3)c(F)c2)C1` (stereo not drawn) the Potency was “inactive”. In the case of `Cc1oc2nc3c(c(NC(=O)CN4CCCC4=O)c2c1C)CCCC3`, the Potency is reported as “inactive”. For `CCC(C)C1NC(=O)C2C(C)CCN2C(=O)C(CC(O)CO)OC(=O)CCNC(=O)C(C)N(C)C(=O)C(C(C)C)N(C)C1=O` (stereo not drawn), the Potency was “inactive”. In the case of `CC1CCC2(C)CCC3(C)C(=CCC4C5(C)CCC(O)C(C)(C(=O)O)C5CCC43C)C2C1C` (stereo not drawn), the Potency is reported as “inactive”. In the case of `C[C@@H]1O[C@@H](O[C@H]2[C@H](O[C@H]3[C@H](O[C@H]4CC[C@@]5(C)C(CC[C@]6(C)C5CC=C5[C@@H]7CC(C)(C)C[C@@H](O)[C@]7(C)CC[C@]56C)C4(C)C)O[C@H](C(=O)O)[C@@H](O)[C@@H]3O)O[C@H](C(=O)O)[C@H](O)[C@@H]2O)[C@H](O)[C@H](O)[C@H]1O` (stereo partly drawn), the redox activity (% of DA3003) is reported as 11.1% [at 11.5 µM] (inactive). For `COc1cc(Nc2nc3c(s2)CCCC3c2ccccc2)ccc1-n1cnc(C)c1` (stereo not drawn), the redox activity (% of DA3003) was -0.384% [at 11.5 µM] (inactive).
